# Data: ChEMBL document CHEMBL1961873, “Compounds: GSK PKIS; Assays: Nanosyn kinase panel” (2012)
# Assays:
# [1] = target: T1, 3-phosphoinositide-dependent protein kinase 1 (Homo sapiens) (UniProt O15530); conditions: at 0.1 µM;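 also: values are mean inhibition of PDK1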
# T1 sequence (whole entry): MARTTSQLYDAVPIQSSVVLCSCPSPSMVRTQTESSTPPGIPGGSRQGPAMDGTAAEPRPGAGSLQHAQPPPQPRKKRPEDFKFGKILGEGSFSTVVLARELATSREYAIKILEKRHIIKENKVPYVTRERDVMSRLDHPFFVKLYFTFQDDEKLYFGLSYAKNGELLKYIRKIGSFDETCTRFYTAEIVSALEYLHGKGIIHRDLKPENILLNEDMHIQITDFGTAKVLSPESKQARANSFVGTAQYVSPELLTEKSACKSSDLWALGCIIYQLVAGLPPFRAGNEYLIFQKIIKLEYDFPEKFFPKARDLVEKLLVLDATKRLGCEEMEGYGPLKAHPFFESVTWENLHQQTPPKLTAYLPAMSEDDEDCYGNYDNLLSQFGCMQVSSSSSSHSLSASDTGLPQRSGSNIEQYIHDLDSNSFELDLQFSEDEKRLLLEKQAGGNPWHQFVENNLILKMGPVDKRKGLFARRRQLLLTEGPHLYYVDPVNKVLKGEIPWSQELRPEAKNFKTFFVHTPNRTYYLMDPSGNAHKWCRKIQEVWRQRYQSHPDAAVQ
# [2] = target: cAMP-dependent protein kinase catalytic subunit alpha (Homo sapiens) (UniProt P17612); conditions: at 0.1 µM
# [3] = target: cAMP-dependent protein kinase catalytic subunit alpha (Homo sapiens) (UniProt P17612); conditions: at 1 µM
# [4] = target: Protein kinase C alpha type (Homo sapiens) (UniProt P17252); conditions: at 0.1 µM
# [5] = target: Protein kinase C alpha type (Homo sapiens) (UniProt P17252); conditions: at 1 µM
# [6] = target: Protein kinase C beta type (Homo sapiens) (UniProt P05771); conditions: at 0.1 µM
# [7] = target: Protein kinase C beta type (Homo sapiens) (UniProt P05771); conditions: at 1 µM
# [8] = target: Protein kinase C eta type (Homo sapiens) (UniProt P24723); conditions: at 0.1 µM
# [9] = target: Protein kinase C eta type (Homo sapiens) (UniProt P24723); conditions: at 1 µM
# [10] = target: Protein kinase C gamma type (Homo sapiens) (UniProt P05129); conditions: at 0.1 µM;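 also: values are mean percent inhibition of PKC gamma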
# Sequence of Protein kinase C eta type (Homo sapiens) (P24723 whole entry): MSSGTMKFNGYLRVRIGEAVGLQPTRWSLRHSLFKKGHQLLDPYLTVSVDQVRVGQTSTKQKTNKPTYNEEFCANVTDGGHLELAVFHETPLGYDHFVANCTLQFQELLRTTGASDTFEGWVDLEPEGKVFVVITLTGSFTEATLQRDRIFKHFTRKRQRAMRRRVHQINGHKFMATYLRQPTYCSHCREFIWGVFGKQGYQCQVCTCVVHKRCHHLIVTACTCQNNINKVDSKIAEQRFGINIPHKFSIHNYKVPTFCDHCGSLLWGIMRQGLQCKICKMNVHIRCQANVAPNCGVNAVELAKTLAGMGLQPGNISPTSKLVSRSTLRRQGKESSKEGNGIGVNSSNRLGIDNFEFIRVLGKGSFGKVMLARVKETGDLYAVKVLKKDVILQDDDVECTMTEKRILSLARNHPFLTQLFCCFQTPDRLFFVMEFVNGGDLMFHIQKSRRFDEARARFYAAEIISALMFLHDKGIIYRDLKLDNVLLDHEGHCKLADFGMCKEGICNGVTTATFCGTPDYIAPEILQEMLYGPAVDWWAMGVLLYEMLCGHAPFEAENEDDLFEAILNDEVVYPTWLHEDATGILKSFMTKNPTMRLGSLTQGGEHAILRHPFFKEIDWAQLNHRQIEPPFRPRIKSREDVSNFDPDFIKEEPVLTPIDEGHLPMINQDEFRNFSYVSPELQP
# Sequence of Protein kinase C beta type (Homo sapiens) (P05771 2-671 limits assumed): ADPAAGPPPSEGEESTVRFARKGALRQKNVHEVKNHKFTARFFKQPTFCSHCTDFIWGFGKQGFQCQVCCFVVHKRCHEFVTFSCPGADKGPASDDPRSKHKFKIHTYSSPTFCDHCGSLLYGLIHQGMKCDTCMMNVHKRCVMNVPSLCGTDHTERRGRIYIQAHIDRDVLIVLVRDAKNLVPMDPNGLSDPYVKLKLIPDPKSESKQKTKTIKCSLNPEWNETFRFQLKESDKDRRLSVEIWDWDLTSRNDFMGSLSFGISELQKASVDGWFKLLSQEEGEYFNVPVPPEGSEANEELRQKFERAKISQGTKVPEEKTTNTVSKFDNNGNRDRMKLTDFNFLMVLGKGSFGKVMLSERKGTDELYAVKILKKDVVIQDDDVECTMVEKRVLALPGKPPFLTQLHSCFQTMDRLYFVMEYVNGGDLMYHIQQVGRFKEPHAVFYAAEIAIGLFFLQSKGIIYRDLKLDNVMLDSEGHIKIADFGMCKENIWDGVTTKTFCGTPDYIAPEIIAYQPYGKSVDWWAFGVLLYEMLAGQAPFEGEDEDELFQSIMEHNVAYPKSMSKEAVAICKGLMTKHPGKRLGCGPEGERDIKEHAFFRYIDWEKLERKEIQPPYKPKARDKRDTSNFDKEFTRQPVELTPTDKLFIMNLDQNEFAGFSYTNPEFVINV
Structure (SMILES),inhibition [1] [%],inhibition [2] [%],inhibition [3] [%],inhibition [4] [%],inhibition [5] [%],inhibition [6] [%],inhibition [7] [%],inhibition [8] [%],inhibition [9] [%],inhibition [10] [%]
O=C(Nc1n[nH]c2nc(-c3ccco3)ccc12)C1CC1,2.58,1.78,4.07,-0.2,0.41,-0.22,-1.09,-0.3,1.42,-0.6
C[C@@H](Oc1cc(-n2cnc3ccc(OC4CCN(C)CC4)cc32)sc1C(N)=O)c1ccccc1Cl,0.63,-1.89,-4.19,-3.4,0.64,0.95,3.55,2.46,4.62,0.71
NC(=O)c1ccc(Oc2nccc(-c3c(-c4ccc(F)cc4)ncn3C3CCNCC3)n2)cc1,1.43,8.89,43,1.16,2.25,1.04,5.96,5.08,5.97,2.56
COc1cc(Nc2ncc3c(C)nc(-c4cccc(C(F)(F)F)c4)n3n2)cc(OC)c1OC,3.64,2.66,2.72,-0.1,1.99,0.93,5.54,6.38,3.64,2.47
Nc1nccc(-c2c(-c3ccc(F)cc3)ncn2C2CCC(O)CC2)n1 (stereo not given),0.39,4.16,48.4,0.74,10.2,3.05,20.3,-3.17,-1.04,-3.99
O=C1Nc2ccc(I)cc2C1=Cc1cc(Br)c(O)c(Br)c1,1.34,2.28,2.5,0.27,0.59,0.25,1.41,5.57,2.17,2.32
Cc1ccc(C(=O)NC2CCC2)cc1-c1ccc(C(=O)NCC2CC2)cc1,1.97,1.15,1.14,0.19,-0.23,0.31,1.48,7.1,2.68,0.43
Fc1ccc(-c2c(-c3ccncc3)nc3n2CCS3)cc1,2.05,-0.65,13.2,-2.65,-2.48,2.56,15.9,-2.42,7.59,1
